Results from the supplement of paper PMC11219838.
A number with no mark means an inactive call.

Tested on: Caenorhabditis elegans L1 (N2)
Test: survival and reproduction score of C. elegans L1 (0: 0-10 living worms, 1: 11-20, 2: 21-50, 3: >50, 4: overgrown) (score 0-4); higher = more worms, less nematicidal, active = 1 or less; extreme values may be limits of the assay
Conditions: 60 µM; 6 days; temperature: 20 °C
In short: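 After compound was pinned to 60 µM final (0.6% v/v DMSO) into wells with roughly 20 synchronized C. elegans N2 L1s and E. coli HB101 in liquid NGM, the sealed 96-well plates were shaken at 200 rpm for 6 days at 20 °C. Under a dissection microscope, survival and reproduction were graded ordinally by living worms per well. A grade of 0 stood for 0–10 worms and 4 for overgrown, starved wells; two biological replicates were averaged.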

Structure (SMILES)	survival and reproduction score
Cc1ccccc1OCc1nc(-c2ccc(Cl)cc2)no1	4
COc1cccc(-c2nnc(SCC(=O)NC3CCCCC3)o2)c1	4
Brc1ccccc1-c1nc(-c2ccc3c(c2)OCO3)no1	4
COc1ccc(-c2nnc(SCC(=O)c3ccc4ccccc4c3)o2)cc1	4
Cc1cccc(OC(C)c2nc(-c3ccncc3)no2)c1 (stereo not drawn)	4
COc1ccccc1-c1nnc(SCC(=O)Nc2ccc(Br)cn2)o1	4
c1ccc(CSc2nnc(-c3ccccc3)o2)cc1	0 (active)
Cc1nc(CSc2nnc(-c3ccc(Cl)cc3)o2)cs1	4
c1ccc(-c2noc(-c3cccs3)n2)cc1 [tioxazafen]	0 (active)
Cc1cnc(NC(=O)CSc2nnc(-c3cccc(Cl)c3)o2)s1	4
COc1ccc(-c2noc(C3CCCCC3)n2)cc1	4
COc1ccc(-c2noc(-c3cccc(C)c3)n2)cc1	0 (active)
COc1cccc(-c2noc(COc3ccc4ccccc4c3)n2)c1	4
COc1cccc(CSc2nnc(-c3ccco3)n2C)c1	2
O=C(Nc1ccccc1-c1nc(-c2cccnc2)no1)c1cccc(Cl)c1	4
Cc1ccc(C)c(OCc2nc(-c3ccccc3Cl)no2)c1	4
Cc1ccc(C)c(OCc2nc(-c3cccnc3)no2)c1	4
Cc1ccc(OCc2nc(-c3ccc(Cl)cc3)no2)c(C)c1	4
Cc1ccc(OCc2nc(-c3ccccc3Cl)no2)c(C)c1	4

Structure (SMILES)	survival and reproduction score
COc1ccccc1-c1nc(-c2ccc(C)cc2)no1	4
Cc1ccc(OCc2nc(-c3ccccc3Cl)no2)cc1C	2
COc1ccc(-c2noc(-c3cc(C)ccc3C)n2)cc1	4
Cc1ccc(-c2nnc(SCC(=O)NCCc3ccccc3)o2)cc1	4
O=C(CSc1nnc(-c2ccco2)o1)Nc1cccc(C(F)(F)F)c1	4
Fc1ccc(-c2noc(COc3ccccc3Cl)n2)cc1	4
Brc1ccc(OCc2nc(-c3ccc4c(c3)OCO4)no2)cc1	4
CC(=O)Nc1ccc(NC(=O)c2ccccc2-c2nc(-c3ccccc3Cl)no2)cc1	4
CC(=O)Nc1ccc(C(=O)CSc2nnc(-c3cccc(Br)c3)o2)cc1	4
Cc1c(C(=O)CSc2nnc(-c3ccccc3)o2)c2ccccc2n1C	4
c1csc(-c2nnc(-c3cccs3)o2)c1	2
O=C(CSc1nnc(-c2ccccc2Cl)o1)NCc1ccco1	4
COc1ccc(Cl)cc1-c1noc(COc2ccccc2)n1	4
O=C(c1ccccc1-c1nc(-c2ccc(Cl)cc2)no1)N1CCCCC1	4
Clc1cccc(-c2nc(-c3ccncc3)no2)c1	0 (active)
COC(=O)c1ccc(CSc2nnc(-c3cccnc3)o2)cc1	4
O=C(CSc1nnc(-c2cccc(Br)c2)o1)Nc1ccccn1	4
CCOc1nc(-c2ccc(C)cc2)ccc1-c1noc(-c2ccc(F)cc2)n1	2
Cc1cccc(-c2noc(-c3ccc4c(c3)OCO4)n2)c1	4
